In all, about 33,000 sequences were measured (“E-score (-0.5 to 0.5)”: median about -0.016, highest 2% from about 0.32 on). The entries come from a sample that favours the highest values as a whole.
These sequences were tested against T1, Stp1 (UniProt B3LFK1) (assay: PBM E-score (8-mer binding enrichment) (E-score (-0.5 to 0.5)); higher = stronger / more preferred TF binding). Details: protein concentration: 200 nM; construct: GST-full length.
T1 sequence: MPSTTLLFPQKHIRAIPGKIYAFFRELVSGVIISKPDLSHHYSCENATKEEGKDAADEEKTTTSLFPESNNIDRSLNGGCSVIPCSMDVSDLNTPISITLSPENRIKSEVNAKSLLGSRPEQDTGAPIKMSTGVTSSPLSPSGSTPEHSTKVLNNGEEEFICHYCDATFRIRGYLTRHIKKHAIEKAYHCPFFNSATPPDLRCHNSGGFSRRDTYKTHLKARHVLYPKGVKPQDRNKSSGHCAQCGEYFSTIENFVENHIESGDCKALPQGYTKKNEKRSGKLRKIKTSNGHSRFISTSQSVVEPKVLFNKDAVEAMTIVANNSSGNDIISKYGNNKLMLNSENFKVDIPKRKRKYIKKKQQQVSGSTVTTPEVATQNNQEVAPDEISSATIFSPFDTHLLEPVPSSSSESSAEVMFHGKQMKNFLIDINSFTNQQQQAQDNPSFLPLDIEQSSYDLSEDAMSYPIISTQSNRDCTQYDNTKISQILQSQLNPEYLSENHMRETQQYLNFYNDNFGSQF
Procedure, shortened: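 Detection of bound protein used fluorescent anti-GST, with scans normalised by masliner. The proteins were GST-tagged yeast transcription factors applied at about 100-200 nM to universal all-10-mer Agilent arrays made double-stranded by primer extension. Each ungapped eight-base word, pooled with its reverse complement, was scored with an E-score from the Universal PBM Analysis Suite.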

Sequence | PBM E-score
ACCACTTC | -0.242
ATTTGCCA | -0.0687
AGTTCAAT | -0.0607
ACCGCGGG | 0.0822
GGCAAAAC | 0.254
ATCTTTAG | 0.0678
CAGCAATG | -0.194
TCTACCAA | -0.0725
AGTTTGGA | 0.0815
TAGGGCGA | 0.178
ACAGCCGC | 0.25
GCTTTGGA | 0.103
AGGCATTA | 0.228
AACGCGCT | 0.0273
ACCTTGTA | 0.0137
CCTGCCCA | -0.259
TCTTTGCA | 0.165
ATAGGGAC | -0.211
GCGCTGCA | 0.232
AGGCCGTC | -0.0198
CTCGCCGA | -0.0672
AGTGCCGA | 0.322
CATGCGGC | 0.459
AAGAACGC | 0.185
AACGGCGT | 0.448

Sequence | PBM E-score
CGCGCCCA | 0.213
AAGCCGAG | -0.0198
CCGCCGTA | 0.42
GGGCGTAA | -0.0217
ACGTATGA | 0.15
GCCTCTAA | 0.0553
AAGCCCCT | -0.287
CCCGTGTA | 0.0889
AGCCGTAG | 0.392
TCGTGCCA | 0.177
ACGCGCAG | -0.103
AGCGCCCG | -0.00709
GAGCCGCA | 0.448
CCATTAGG | -0.209
AGGCGCAG | 0.188
CTGGGTGA | -0.229
CCGCACGC | 0.323
ACGTTAAT | 0.112
ACGGCCCT | 0.275
CACCGTAA | 0.00961
GCAGGCGC | 0.148
ACTGGACG | -0.112
CGGCTCAA | 0.351
CCCCGTAG | -0.0863
AAGCAGGG | -0.156

Sequence | PBM E-score
GACACTCC | 0.0152
ATGATGCG | 0.148
CGCCGTAA | 0.418
ACGGCGCT | 0.481
CGGACGGA | -0.0178
TGGGCACA | 0.135
GAGATAGA | -0.0115
AAAGGCGG | 0.111
CCGTACGG | 0.341
GCACGGAC | 0.28
AGGGGACA | -0.145
CTGCAGGC | -0.372
CGGCGTTC | 0.391
CGGTAAGA | 0.0116
CGACGCCG | 0.457
AGGCACAG | 0.133
AGCTGCGA | -0.129
GTACACGA | 0.136
CCCGTGCG | 0.332
CATACGGA | 0.268
CGTAAGGC | 0.358
AAGGCAGT | 0.103
CGTATAAC | 0.217
AGCGCAGC | -0.112
ATGGAAAC | -0.0997

Sequence | PBM E-score
ACGGCCGT | 0.401
CCGGCAAA | 0.116
CAGCGCGG | 0.211
AGCTGCTC | -0.127
GCGCATCC | 0.0373
AGCCGCAA | 0.188
AGGCATGC | 0.144
ATTCGAAT | 0.0494
AGATGCCC | 0.06
CAGGCGCG | 0.113
CCCCCTAG | -0.354
CCCGCTTA | 0.0273
ATGGCGTG | 0.102
AGTGCCGG | 0.211
CCACACGG | 0.385
ACGCCGCC | 0.355
CCAAAGTC | -0.132
AACTGCCG | 0.329
AACGGCCG | 0.333
CACCTATG | -0.108
TGCGCGCA | 0.133
AGGGCGAT | 0.0677
